Data taken from ChEMBL document CHEMBL2218924, “A broad activity screen in support of a chemogenomic map for kinase signalling research and drug discovery” (Biochem J, 2013).

How the values were obtained:
[1] = target: T1, Mitogen-activated protein kinase kinase kinase 7 (Homo sapiens) (UniProt O43318); settings: at 1 µM
T1 sequence (whole entry): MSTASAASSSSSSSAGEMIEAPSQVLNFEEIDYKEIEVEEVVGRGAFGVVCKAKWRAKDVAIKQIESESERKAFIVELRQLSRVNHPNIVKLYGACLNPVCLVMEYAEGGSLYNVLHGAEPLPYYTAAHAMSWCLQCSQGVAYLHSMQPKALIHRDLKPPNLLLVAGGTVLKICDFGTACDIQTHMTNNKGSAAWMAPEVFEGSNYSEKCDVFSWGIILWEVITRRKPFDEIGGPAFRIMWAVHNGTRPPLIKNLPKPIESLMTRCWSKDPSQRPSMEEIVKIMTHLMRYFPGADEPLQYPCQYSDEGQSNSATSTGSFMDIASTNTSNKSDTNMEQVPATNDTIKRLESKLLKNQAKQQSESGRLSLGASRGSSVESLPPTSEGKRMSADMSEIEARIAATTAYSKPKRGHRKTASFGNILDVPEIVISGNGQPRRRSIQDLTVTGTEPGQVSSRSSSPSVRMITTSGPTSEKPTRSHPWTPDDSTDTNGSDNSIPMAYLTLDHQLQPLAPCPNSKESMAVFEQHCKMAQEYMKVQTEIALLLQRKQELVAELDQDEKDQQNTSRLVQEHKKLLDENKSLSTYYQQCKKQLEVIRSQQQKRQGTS

[2] = target: T1, Mitogen-activated protein kinase kinase kinase 7 (Homo sapiens); settings: at 10 µM
[3] = target: T2, Serine/threonine-protein kinase TAO1 (Homo sapiens) (UniProt Q7L7X3); settings: at 1 µM
T2 sequence (whole entry): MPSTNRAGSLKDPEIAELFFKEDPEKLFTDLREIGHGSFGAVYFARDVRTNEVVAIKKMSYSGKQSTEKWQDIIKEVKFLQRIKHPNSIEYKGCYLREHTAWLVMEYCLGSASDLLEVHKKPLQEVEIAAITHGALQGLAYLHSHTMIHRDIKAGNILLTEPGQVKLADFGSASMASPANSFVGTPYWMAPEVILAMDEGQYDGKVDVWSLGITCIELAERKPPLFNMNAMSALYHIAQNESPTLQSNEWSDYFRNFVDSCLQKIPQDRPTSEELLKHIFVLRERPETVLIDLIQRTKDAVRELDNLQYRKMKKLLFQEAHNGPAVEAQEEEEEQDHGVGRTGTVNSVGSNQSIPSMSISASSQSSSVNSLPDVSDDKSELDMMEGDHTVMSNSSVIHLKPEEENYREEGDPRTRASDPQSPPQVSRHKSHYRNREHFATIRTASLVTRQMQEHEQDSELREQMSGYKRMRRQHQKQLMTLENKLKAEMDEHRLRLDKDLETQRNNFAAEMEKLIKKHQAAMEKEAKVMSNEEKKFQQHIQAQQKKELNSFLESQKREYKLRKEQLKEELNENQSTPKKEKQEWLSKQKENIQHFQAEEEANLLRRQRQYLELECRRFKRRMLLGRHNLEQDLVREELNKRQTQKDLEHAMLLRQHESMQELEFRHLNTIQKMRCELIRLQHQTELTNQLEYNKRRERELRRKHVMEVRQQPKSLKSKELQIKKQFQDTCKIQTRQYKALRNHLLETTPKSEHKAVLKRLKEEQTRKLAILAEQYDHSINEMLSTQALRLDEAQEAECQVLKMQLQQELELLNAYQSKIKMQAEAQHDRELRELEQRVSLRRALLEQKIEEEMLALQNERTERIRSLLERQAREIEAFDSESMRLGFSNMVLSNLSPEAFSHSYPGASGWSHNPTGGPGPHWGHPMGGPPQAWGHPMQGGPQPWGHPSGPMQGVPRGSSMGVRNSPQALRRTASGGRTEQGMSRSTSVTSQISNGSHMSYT

[4] = target: T2, Serine/threonine-protein kinase TAO1 (Homo sapiens); settings: at 10 µM
[5] = target: T3, Serine/threonine-protein kinase TAO2 (Homo sapiens) (UniProt Q9UL54); settings: at 1 µM
T3 sequence (whole entry): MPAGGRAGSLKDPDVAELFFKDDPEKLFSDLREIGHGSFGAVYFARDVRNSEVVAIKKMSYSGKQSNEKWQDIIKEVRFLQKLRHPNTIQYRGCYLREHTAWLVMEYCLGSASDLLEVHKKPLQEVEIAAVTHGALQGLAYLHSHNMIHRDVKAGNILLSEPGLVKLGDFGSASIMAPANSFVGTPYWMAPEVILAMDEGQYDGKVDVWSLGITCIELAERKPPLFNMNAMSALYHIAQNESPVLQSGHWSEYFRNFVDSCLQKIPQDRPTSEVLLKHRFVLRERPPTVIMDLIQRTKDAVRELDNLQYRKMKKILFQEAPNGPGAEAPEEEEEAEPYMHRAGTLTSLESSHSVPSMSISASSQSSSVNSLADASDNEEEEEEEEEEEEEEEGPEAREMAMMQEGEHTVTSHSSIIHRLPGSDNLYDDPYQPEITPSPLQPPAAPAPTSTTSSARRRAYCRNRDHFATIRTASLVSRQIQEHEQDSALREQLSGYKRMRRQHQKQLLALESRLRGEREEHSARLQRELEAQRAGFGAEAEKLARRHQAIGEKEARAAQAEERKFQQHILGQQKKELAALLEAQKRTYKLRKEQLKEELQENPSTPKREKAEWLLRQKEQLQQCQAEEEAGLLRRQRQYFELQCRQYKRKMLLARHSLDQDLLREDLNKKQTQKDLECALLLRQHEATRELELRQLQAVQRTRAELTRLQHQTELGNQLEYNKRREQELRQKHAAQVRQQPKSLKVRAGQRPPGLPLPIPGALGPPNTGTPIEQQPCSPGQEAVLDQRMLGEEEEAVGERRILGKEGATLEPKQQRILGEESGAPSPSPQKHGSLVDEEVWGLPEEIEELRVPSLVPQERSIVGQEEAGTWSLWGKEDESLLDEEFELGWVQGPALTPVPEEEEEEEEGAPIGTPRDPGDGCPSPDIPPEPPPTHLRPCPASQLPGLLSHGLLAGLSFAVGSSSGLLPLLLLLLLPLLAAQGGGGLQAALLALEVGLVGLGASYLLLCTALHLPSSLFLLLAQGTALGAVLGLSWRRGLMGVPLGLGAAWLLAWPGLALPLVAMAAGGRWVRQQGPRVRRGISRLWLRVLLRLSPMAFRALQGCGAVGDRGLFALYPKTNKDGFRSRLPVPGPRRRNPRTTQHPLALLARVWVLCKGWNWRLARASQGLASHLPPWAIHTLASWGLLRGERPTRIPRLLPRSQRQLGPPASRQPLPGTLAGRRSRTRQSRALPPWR

[6] = target: T3, Serine/threonine-protein kinase TAO2 (Homo sapiens); settings: at 10 µM
[7] = target: T4, Serine/threonine-protein kinase TAO3 (Homo sapiens) (UniProt Q9H2K8); settings: at 1 µM
T4 sequence (whole entry): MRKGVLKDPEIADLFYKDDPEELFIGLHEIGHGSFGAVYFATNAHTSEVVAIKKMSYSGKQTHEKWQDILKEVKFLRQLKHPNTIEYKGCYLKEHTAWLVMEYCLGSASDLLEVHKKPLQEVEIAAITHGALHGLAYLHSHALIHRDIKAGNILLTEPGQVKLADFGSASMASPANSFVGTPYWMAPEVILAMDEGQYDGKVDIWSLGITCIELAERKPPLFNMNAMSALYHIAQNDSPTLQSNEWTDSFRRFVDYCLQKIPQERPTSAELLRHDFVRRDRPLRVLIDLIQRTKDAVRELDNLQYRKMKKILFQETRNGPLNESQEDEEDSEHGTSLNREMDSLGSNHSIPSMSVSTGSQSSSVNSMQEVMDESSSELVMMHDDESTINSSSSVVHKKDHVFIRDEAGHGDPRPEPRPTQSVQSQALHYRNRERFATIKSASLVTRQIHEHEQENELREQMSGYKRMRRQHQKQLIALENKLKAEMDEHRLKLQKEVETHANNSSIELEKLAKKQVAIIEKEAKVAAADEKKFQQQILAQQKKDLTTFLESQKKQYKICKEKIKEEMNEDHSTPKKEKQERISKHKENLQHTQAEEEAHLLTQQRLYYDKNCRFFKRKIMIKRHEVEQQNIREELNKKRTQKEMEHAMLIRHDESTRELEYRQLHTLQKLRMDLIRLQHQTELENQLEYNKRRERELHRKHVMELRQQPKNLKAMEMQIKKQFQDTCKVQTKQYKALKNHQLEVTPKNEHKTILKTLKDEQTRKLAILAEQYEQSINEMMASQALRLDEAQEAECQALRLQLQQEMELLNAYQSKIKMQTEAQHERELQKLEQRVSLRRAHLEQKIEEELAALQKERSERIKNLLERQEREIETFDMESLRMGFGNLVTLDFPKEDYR

[8] = target: T4, Serine/threonine-protein kinase TAO3 (Homo sapiens); settings: at 10 µM
[9] = target: T5, Serine/threonine-protein kinase TBK1 (Homo sapiens) (UniProt Q9UHD2); settings: at 1 µM
T5 sequence (whole entry): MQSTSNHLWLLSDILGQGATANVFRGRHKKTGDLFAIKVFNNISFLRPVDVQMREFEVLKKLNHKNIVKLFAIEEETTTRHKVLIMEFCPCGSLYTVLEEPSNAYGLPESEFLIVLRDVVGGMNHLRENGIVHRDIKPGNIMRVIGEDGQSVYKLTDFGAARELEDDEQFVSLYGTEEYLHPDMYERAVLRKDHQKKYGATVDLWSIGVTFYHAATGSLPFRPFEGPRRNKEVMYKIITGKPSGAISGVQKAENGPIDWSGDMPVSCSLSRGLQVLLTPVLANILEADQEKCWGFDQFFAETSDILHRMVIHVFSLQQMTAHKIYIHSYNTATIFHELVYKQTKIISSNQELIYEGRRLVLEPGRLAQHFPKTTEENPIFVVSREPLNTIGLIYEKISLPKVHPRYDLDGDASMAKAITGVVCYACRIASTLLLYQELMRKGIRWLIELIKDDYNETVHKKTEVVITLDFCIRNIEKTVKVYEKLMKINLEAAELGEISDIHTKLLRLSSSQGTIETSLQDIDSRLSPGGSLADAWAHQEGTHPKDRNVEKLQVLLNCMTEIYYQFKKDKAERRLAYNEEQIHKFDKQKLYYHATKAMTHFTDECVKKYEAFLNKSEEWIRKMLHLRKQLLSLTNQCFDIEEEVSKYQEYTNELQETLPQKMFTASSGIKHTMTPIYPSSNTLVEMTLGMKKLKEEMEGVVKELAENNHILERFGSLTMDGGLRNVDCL

[10] = target: T5, Serine/threonine-protein kinase TBK1 (Homo sapiens); settings: at 10 µM
[11] = target: T6, TGF-beta receptor type-1 (Homo sapiens) (UniProt P36897); settings: at 1 µM
T6 sequence (whole entry): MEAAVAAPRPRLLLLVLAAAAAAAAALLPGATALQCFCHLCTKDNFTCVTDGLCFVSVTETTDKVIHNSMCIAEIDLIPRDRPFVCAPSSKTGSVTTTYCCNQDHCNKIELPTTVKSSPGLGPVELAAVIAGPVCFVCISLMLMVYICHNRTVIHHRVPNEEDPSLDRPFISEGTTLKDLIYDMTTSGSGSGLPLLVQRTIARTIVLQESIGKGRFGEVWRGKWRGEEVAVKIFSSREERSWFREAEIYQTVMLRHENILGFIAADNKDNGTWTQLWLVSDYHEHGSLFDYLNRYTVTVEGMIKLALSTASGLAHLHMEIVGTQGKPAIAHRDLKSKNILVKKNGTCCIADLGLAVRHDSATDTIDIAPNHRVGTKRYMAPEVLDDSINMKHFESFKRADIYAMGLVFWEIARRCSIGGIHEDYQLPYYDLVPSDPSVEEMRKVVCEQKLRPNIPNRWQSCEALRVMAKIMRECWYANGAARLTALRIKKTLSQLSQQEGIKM

[12] = target: T6, TGF-beta receptor type-1 (Homo sapiens); settings: at 10 µM
[13] = target: T7, Inhibitor of nuclear factor kappa-B kinase subunit alpha (Homo sapiens) (UniProt O15111); settings: at 1 µM
T7 sequence (whole entry): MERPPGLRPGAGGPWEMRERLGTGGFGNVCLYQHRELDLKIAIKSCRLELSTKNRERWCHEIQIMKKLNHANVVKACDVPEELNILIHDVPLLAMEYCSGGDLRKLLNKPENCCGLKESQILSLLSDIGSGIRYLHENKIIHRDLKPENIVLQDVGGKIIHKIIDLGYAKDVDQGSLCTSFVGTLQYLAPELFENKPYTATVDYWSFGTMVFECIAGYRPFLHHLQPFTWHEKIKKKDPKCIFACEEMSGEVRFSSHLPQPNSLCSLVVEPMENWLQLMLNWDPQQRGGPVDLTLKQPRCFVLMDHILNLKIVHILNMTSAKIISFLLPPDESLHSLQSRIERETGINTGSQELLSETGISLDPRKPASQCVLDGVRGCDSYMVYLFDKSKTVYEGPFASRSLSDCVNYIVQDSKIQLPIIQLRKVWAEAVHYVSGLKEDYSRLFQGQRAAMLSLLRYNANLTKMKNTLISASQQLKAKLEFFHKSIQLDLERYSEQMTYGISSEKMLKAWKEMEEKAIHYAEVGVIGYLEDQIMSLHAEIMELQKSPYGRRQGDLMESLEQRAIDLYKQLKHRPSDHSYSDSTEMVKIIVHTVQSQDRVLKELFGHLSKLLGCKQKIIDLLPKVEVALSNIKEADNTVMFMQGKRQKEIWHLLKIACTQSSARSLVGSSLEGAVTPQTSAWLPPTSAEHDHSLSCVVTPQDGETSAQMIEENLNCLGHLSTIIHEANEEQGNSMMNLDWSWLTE

[14] = target: T7, Inhibitor of nuclear factor kappa-B kinase subunit alpha (Homo sapiens); settings: at 10 µM
[15] = target: Insulin receptor (Homo sapiens) (UniProt P06213); settings: at 1 µM
Sequence of Insulin receptor (Homo sapiens) (P06213 28-758 limits assumed): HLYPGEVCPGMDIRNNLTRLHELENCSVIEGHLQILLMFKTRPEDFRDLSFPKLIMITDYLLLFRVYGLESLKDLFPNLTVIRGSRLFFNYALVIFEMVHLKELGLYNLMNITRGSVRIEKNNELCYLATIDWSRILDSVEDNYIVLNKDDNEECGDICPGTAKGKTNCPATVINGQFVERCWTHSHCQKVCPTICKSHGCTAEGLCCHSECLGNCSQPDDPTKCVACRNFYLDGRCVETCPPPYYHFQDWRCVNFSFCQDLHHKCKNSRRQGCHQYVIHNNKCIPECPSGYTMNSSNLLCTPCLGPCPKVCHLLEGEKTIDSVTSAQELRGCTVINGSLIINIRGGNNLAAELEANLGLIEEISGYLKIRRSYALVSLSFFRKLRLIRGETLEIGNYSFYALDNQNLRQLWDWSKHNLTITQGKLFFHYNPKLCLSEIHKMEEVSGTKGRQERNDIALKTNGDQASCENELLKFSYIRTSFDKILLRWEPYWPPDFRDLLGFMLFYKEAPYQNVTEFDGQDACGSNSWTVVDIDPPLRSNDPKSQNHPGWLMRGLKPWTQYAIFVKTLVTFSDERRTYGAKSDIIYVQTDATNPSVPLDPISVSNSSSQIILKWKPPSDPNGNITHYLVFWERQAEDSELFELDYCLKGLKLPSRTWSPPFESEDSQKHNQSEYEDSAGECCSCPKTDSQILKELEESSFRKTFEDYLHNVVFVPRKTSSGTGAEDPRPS
Sequence of Insulin receptor (Homo sapiens) (P06213 763-1382 limits assumed): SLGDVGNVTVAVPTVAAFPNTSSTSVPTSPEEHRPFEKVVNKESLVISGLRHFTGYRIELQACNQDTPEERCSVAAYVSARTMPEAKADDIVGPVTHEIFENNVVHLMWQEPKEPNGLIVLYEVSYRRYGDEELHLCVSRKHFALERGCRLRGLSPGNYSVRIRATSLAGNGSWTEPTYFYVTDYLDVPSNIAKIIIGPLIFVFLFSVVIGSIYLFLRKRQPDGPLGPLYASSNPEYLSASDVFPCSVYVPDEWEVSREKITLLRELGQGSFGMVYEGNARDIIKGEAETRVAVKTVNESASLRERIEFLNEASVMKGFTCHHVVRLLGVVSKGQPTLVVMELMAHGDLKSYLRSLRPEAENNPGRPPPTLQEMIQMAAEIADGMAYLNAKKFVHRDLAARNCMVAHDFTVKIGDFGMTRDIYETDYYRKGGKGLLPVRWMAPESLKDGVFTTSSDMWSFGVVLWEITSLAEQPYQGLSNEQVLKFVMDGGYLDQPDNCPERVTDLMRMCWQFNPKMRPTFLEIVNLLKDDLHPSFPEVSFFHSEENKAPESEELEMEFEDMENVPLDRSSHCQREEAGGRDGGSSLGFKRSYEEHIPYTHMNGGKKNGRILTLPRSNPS

Structure (SMILES) | residual activity [1] | residual activity [2] | residual activity [3] | residual activity [4] | residual activity [5] | residual activity [6] | residual activity [7] | residual activity [8] | residual activity [9] | residual activity [10] | residual activity [11] | residual activity [12] | residual activity [13] | residual activity [14] | residual activity [15]
Cn1sc(=O)n(Cc2ccccc2)c1=O | 85% | 79% | 87% | 85% | 95% | 91% | 91% | 91% | 61% | 55% | 77% | 72% | 91% | 93% | 93%
O=C1Nc2ccccc2/C1=C\c1c(Cl)[nH]c2ccccc12 | 99% | 77% |  | 63% |  | 44% | 85% | 40% | 72% | 43% |  | 74% |  |  | 
NC(=O)c1ccc(-c2nc(-c3ccc4c(c3)OCCO4)c(-c3ccccn3)[nH]2)cc1 |  |  | 96% | 80% | 100% | 93% |  |  | 83% | 72% |  |  |  |  | 
